Experimental data published in PubChem BioAssay (EPA / NIEHS).
Activity calls are given as the source filed them. How the source made its calls: active means hit-call score of the fitted dose curve at least 0.9, where 1 is the maximum; inactive means score below 0.9.

Read-out: NAD(P)H dehydrogenase [quinone] 1 (NQO1), NQO1 (gene 1728)
Assay: LTEA_HepaRG_NQO1: Life Technologies and Expression Analysis (LTEA) Assay for NAD(P)H dehydrogenase [quinone] 1 (NQO1) using HepaRG (AID 2283526)
Settings: mRNA level, 48 h; actives raise or lower the signal
Procedure: LTEA_HepaRG is a cell based, multiplexed-readout assay that uses HepaRG, a human liver cell line, with measurements taken at 48 hours after chemical dosing on a 96-well plate.LTEA_HepaRG_NQO1 is one of 102 assay component(s) measured in the LTEA HepaRG cell culture assay. It is a marker of Diseases associated with NQO1 include Tardive Dyskinesia and Childhood Leukemia.Data from the assay component LTEA_HepaRG_NQO1 was analyzed into 1 endpoint. This assay endpoint, LTEA_HepaRG_NQO1, was analyzed with bidirectional fitting relative to DMSO as the negative control and baseline of activity. Using a type of inducible reporter, measures of mRNA induction for gain or loss-of-signal activity can be used to understand regulation of transcription factor activity. To generalize the intended target to other relatable targets, this assay endpoint is annotated to the oxidoreductase intended target family, where the subfamily is quinone-acceptor.
A total of 1060 chemcials from the ToxCast library were tested in eight-point concentration-response experiments. Cell culture and cytotoxicity assays were conducted at Thermo Fisher Scientific's Custom Services facility (Madison, WI). A single lot of human HepaRG cells (Thermo Fisher Scientific, Frederick, MD) was used for the cell culture experiments. 96-well format collagen type I coated plates of human HepaRG cells were prepared using established methods. Briefly, cryopreserved HepaRG cells were thawed, plated at a density of approximately 100,000 cells/well in HepaRG Thaw, Plate, and General Purpose media (HPRG770, Thermo Fisher Scientific), and incubated for 48 hours. 0.5% DMSO was selected as vehicle control to balance the requisite need of DMSO in HepaRG cultures to maintain differentiation (for example, baseline metabolism, proportions of hepatocytes vs. cholangiocytes), while enabling further hepatic receptor pathway activation (for example, PXR and CAR) in response to chemical exposure. 48 hours after plating, the culture medium was replaced with HepaRG Serum-Free Incudtion Media. Cells were exposed to each test chemical in duplicate and maintained in CO2 incubators for another 48 hours. Chemical plates were thawed to room temperature and 200x concentrations of treatment groups were prepared. 8-point conentration-reponse curves were made with the highest exposure at 100 uM, followed by half-log dilutions, all in 0.5% DMSO. Each test plate contained variouse controls, induction positive controls (1mM phenobarbital), cytotoxicity positive controls ([…] aflatoxin B1), vehicle controls (0.5% DMSO), and total lysis controls (0.5% DMSO). Cell morphology images were taken using an Essen IncuCyte FLR automated microscope, with six 96-well plates imaged in about 24 minutes. Images were captured and exported and JPEG files. Spent culture media was transfered to black-well plates for the LDH assay, and remaining media was sorted at -80 C for later use. Cells were treated with RLT buffer and frozen until shipped for gene expression analysis. Total RNA was isolated from the cell suspension in 75 uL of Buffer RLT (Qiagen, Germantown, MD 20874) by Quintiles/Expression Analysis (Durham, NC) using a custom isolation procedure. Total RNA from each plate well was transferred to a preamplification plate. Fluidigm's 96.96 Dynamic ArrayTM (Fluidigm, Amsterdam, the Netherlands) technology was used for gene expression analyses by quantitative reverse transcription polymerase chain reaction (qRT-PCR, performed by Quintiles/Expression Analysis, Durham, NC)89. Standard TaqManTM Assays (Applied Biosystems/ThermoFisher Scientific, Foster City, CA) were used to assess the expression of 93 genes selected based on their selectivity and sensitivity to important hepatic receptors known to be modulated by environmental chemicals; importance in human hepatocyte functionality; and hepatotoxicity. […]

Compound	outcome	AC50
CC(O)CC(C)(C)O (stereo not given)	inactive	–
NC(=O)c1nc(-c2cccc(-c3cc(F)ccc3OCC(F)(F)C(F)(F)F)c2)n[nH]1	–	78.2 µM (active)
c1ccc2ccccc2c1	inactive	–
Cc1oc2c(NC(=O)c3c(Cl)cccc3Cl)cccc2c1C(C)(C)O	inactive	–
CCCCCCCCN(C)CCCCCCCC	inactive	–
COCC(C)OCC(C)OCC(C)O (stereo not given)	inactive	–
O=C(Nc1ccc(Cl)cc1)Nc1ccc(Cl)c(Cl)c1	–	17.8 µM (active)
CCCCCCCCOc1ccc(C(=O)c2ccccc2)c(O)c1	inactive	–
CCCCOC(=O)CC(CC(=O)OCCCC)(OC(C)=O)C(=O)OCCCC	inactive	–
Cc1cc(F)ccc1-c1cc(N2CC[C@@H](O)[C@H]2CO)ncc1N(C)C(=O)C(C)(C)c1cc(C(F)(F)F)cc(C(F)(F)F)c1	–	79.8 µM (active)
CC[C@H](NC(=O)c1cc(F)ccc1NS(=O)(=O)c1cccc2cccnc12)c1ccccc1	inactive	–
OC12N=C(c3ccccc3)SC1Cc1cc(Cl)ccc12 (stereo not given)	inactive	–
OCCO	inactive	–
O=C1c2ccccc2C(=O)N1CCc1noc(-c2ccc(CN3CCCCCC3)s2)n1	inactive	–
CN1C(=O)CC[C@H]1c1cccnc1	inactive	–
O=C(O)c1ccccc1-n1cc(C(=O)O)c(=O)c2cc(Nc3c(F)cc(F)cc3Cl)c(Cl)cc21	inactive	–
O=c1ccc2ccccc2o1	inactive	–
Cc1cc2c(cc1C(F)(F)F)N(C(=O)Nc1ccc(Oc3cccnc3C)nc1)CC2	inactive	–
CCN(Cc1cccc(S(=O)(=O)O)c1)c1ccc(C(=C2C=CC(=[N+](CC)Cc3cccc(S(=O)(=O)O)c3)C=C2)c2ccccc2S(=O)(=O)[O-])cc1	inactive	–
Cc1cn([C@H]2C[C@H](N=[N+]=[N-])[C@@H](CO)O2)c(=O)[nH]c1=O	inactive	–

Compound	outcome	AC50
Cc1cccc2ccccc12	inactive	–
CCN(Cc1cccnc1)C(=O)c1cccc(Cl)c1[C@]1(C)C(=O)N(Cc2ccc(OC)cc2OC)c2ccc(Cl)cc21	inactive	–
CC[C@@H]1C[C@H](N(Cc2cc(C(F)(F)F)cc(C(F)(F)F)c2)C(C)=O)c2cc(C(F)(F)F)ccc2N1C(=O)OC(C)C	inactive	–
CCCCCCCCCCCCO	inactive	–
CN(C)C(=O)C1(N2CCCCC2)CCN(CC[C@@]2(c3ccc(Cl)c(Cl)c3)CN(C(=O)c3ccccc3)CCO2)CC1	inactive	–
CCCC(=O)OCCC(C)C	inactive	–
CC1=CC(=O)/C(=C(/C)O)C(=O)O1	inactive	–
CN1C(=O)N(c2ccccc2Br)Cc2cnc(Nc3ccc4c(c3)OCC(CO)O4)nc21 (stereo not given)	inactive	–
CCCCCc1ccc(N)cc1	inactive	–
CN(C)c1ccc(C(=C2C=CC(=[N+](C)C)C=C2)c2ccc(N(C)C)cc2)cc1	–	5 µM (active)
O=c1c(-c2ccc(O)cc2)coc2cc(O)cc(O)c12	inactive	–
O=C(O)Cc1cc(I)c(Oc2ccc(O)c(I)c2)c(I)c1	inactive	–
CCCCCCCCOC(=O)c1cc(O)c(O)c(O)c1	inactive	–
O=C=NCCCCCCN=C=O	inactive	–
c1ccc2n[nH]nc2c1	inactive	–
CCO[Si](CCCNC(N)=O)(OCC)OCC	inactive	–
CC(C)(C)c1cc(/C=C2\SC(N)=NC2=O)cc(C(C)(C)C)c1O	–	15.8 µM (active)
O=CCCCC=O	inactive	–
CCCCCCCC[Si](OCC)(OCC)OCC	inactive	–
Oc1ccccc1	inactive	–
